molecular target: COX10; assay: pooled miR-30 sensor sort-seq; sequence = guide strand; settings: shRNA
Also: reference of the scale not given here.

Row | Sequence | sensor-assay potency score (higher = more potent)
1 | TTGAAATGAGGAAACTGCCAGG | -0.59
2 | TTTAGAAGGAACTGCTTCCAAC | -0.611
3 | TTTCTGGACAAAGATAGGCTGG | -0.448
4 | TACCACAACATGCTCGCCTGGC | -0.0841

molecular target: COX19; assay: as above; settings: shRNA

Row | Sequence | sensor-assay potency score (higher = more potent)
5 | ATTGTTATGAAGACACTTCATG | -0.941
6 | ATTATTGTTATGAAGACACTTC | 0.267
7 | ATCAATTTTCTCTCCATCCTGC | 0.0848
8 | TAAAGCTTTTACATTCACCTAA | 0.0153
9 | TTCCACTAGTCAAGTCTCCAAA | -0.858
10 | TATTGTTATGAAGACACTTCAT | 0.108
11 | TTCACCTAAGTGATCCAGCGGG | -0.488
12 | TTTTACATTCACCTAAGTGATC | -1.57
13 | TAAATATTCTTTTGATTCCTTT | -0.553
14 | ATGAATTTCTCTTTAAAGCTTT | -0.368
15 | TAGTCAAGTCTCCAAATCCCAG | -1.71
16 | TTCTGCACAAAGCATTTTCAAA | -1.5

molecular target: COX4I2; assay: as above; settings: shRNA

Row | Sequence | sensor-assay potency score (higher = more potent)
17 | TTCCTCAGCACCAAGCTCCAGG | -0.515
18 | TCAGCGTTGAGTTCTGTGCAGA | -0.281
19 | TTCATGTCCAGCATGCGCTGCA | 0.312
20 | AAAGGTCTCATTGAACTGGAGC | -0.86
21 | TGAAGAAGAAGACACAACCCAT | -0.804
22 | TCTCATTGAACTGGAGCCGGTA | -1.09
23 | TAGGGGGACATCTTCCCCCCAC | -1.04
24 | TCGTCCGTCAAGGTGATCGGCT | -1.37
25 | TCCACCTTTCCTCAGCACCAAG | -2.06
26 | TTCTTCTCATAGTCCCAGCGGG | -0.678
27 | TTGAGTTCTGTGCAGAAGGGCT | -0.914
28 | TTCATCTCCGCAAAGGTCTCAT | -0.117

molecular target: COX6B2; assay: as above; settings: shRNA

Row | Sequence | sensor-assay potency score (higher = more potent)
29 | TGATCTGCTCGTTCCAGCTCTC | -0.561
30 | TTACGGATCTGGTTCTGGCTGG | 0.238
31 | TCGTTCCAGCTCTCCACCCAGC | -1.49
32 | TAGTACTCGCAGGGCTGCGTGC | -1.22
33 | TTGATCTGCTCGTTCCAGCTCT | -0.259
34 | TACACGCGGAAATAGTACTCGC | -0.697
35 | TCCCGTTCTTGATCTGCTCGTT | -0.329
36 | TGGTAGTCCAGGAAGTTCTGGT | -0.611
37 | TAGTCCAGGAAGTTCTGGTAGC | -0.67
38 | TACGGATCTGGTTCTGGCTGGG | -0.241
39 | TTCTTGATCTGCTCGTTCCAGC | -0.0146
40 | TTCCAGCTCTCCACCCAGCTGA | -0.84
